Experimental findings from PubChem BioAssay (Tox21) are described below.

Assay [1] is described as follows: qHTS assay to identify small molecule antagonists of the sonic hedgehog signaling (Shh) pathway (AID 1259369; calls by dose curve; also: nearly all actives have a fitted effect of over 45% in size; also: potency is read from the fitted curve at half-maximal effect). The essentials: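 3T3Gli1-Luc, conditioned-medium-stimulated, 24hr cpd, 37C/5% CO2; Gli1-driven firefly Luc luminescence after 30min RT with luciferase reagent. Cells plated 4hr before cpd.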
In general terms: qHTS replaces the single test concentration by a dilution series.

In assay [2] the target is Estrogen receptor beta (Homo sapiens) (UniProt Q92731). Description: qHTS assay to identify small molecule agonists of the estrogen receptor beta (ER-beta) signaling pathway (AID 1259377; active = well fitted activation curve with a large enough effect in the signal ratio in the repeat runs, not every such curve was filed as active; the % refers to the signal ratio). The essentials: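 Beta-lactamase reporter readout: fluorescence of LiveBLAzer B/G FRET substrate after 2 h at room temperature, following 16 h compound treatment of ER-beta-UAS-bla HEK293T cells at 37C in 2% charcoal-stripped FBS medium.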

Assay [3] has the same target. Description: qHTS assay to identify small molecule antagonists of the estrogen receptor beta (ER-beta) signaling pathway (AID 1259378; active = well fitted inhibition curve with a large enough effect in the signal ratio in the repeat runs, not every such curve was filed as active; the % refers to the signal ratio). A digest of the protocol: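 Antagonist mode: compounds added to beta-lactamase reporter HEK293T ER-beta-UAS cells stimulated with E2 (1nM final), 16 hr at 37C. LiveBLAzer B/G FRET substrate, 2 hours room temperature, fluorescence read-out.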

Assay [4] is described as follows: qHTS assay to identify small molecule agonists of the androgen receptor (AR) signaling pathway in the presence of an antagonist - cell viability counter screen (AID 1259379).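 Also: MDA-kb2 human breast cancer cells carrying an MMTV luciferase reporter; series mostly up to about 92 µM; nearly all actives have a fitted effect of over 25% in size.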 A digest of the protocol: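 Cells: MDA-kb2 (MMTV-luc, AR and GR elements), 3,000/well, 5 hr settle. Added: nilutamide 3.0uM final, then compounds (15 conc.). Incubation: 16 hr, 37C, no CO2. Read-out: CellTiter-Fluor, 1 hr, fluorescence.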

Assay [5] is described as follows: qHTS assay to identify small molecule agonists of the estrogen receptor beta (ER-beta) signaling pathway - cell viability counter screen (AID 1259380). Also: nearly all actives have a fitted effect of over 30% in size. The essentials: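 HEK293T ER-beta-UAS-bla; 2% CS-FBS; 6 hr pre-plate, 16 hr cpd at 37C/5% CO2; LiveBLAzer read first, then CellTiter-Glo 30 min RT, luminescence.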
Assay [6] in a line: qHTS assay to identify small molecule antagonists of the estrogen receptor beta (ER-beta) signaling pathway - cell viability counter screen (AID 1259382).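 Also: HEK293T cells carrying ER-beta-UAS-bla reporter stimulated with estradiol; series mostly up to about 92 µM; nearly all actives have a fitted effect of over 55% in size.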 The essentials:
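Cells: ER-beta-UAS-bla HEK293T, 2,000/well, 2% CS-FBS, 6 hr settle. Cpd + E2 (1nM final), 16 hr, 37C/5% CO2. Bla FRET substrate 2 hr RT, then CellTiter-Glo 30 min RT, luminescence.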

Assay [7] has as its target Estrogen receptor (Homo sapiens) (UniProt P03372). Description: qHTS assay to identify small molecule agonists of the estrogen receptor alpha (ER-alpha) signaling pathway in the presence of an antagonist (AID 1259383; calls by dose curve; also: top concentration of the series differs between compounds; nearly all actives have a fitted effect of over 15% in size). The essentials:
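VM7Luc4E2, endog. ER-alpha + 4×ERE-luc; charcoal-stripped FBS, phenol red-free, 5 d; 24hr plating; +10.0nM ICI-182,780 (final); cpds 15 conc, 22hr, 37C/5% CO2; ONE-Glo luminescence.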

Assay [8] is described as follows: qHTS assay to identify small molecule agonists or antagonists of the thyroid stimulating hormone receptor (TSHR) signaling pathway - wild type cell line counter screen (AID 1259384; calls by dose curve). The essentials: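 Counter screen in untransfected Hek293: compounds (15-point titration, triplicate) plus phosphodiesterase inhibitor Ro20-1724 added after 18 h plating; 30 min RT. Intracellular cAMP via competitive d2/cryptate immunoassay, 1 h incubation.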

Assay [9] deals with Thyrotropin receptor (Homo sapiens) (UniProt P16473). Description: qHTS assay to identify small molecule antagonists of the thyroid stimulating hormone receptor (TSHR) signaling pathway (AID 1259385; calls by dose curve; also: nearly all actives have a fitted effect of over 20% in size; also: potency is read from the fitted curve at half-maximal effect). A digest of the protocol:
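Antagonist mode: compound-treated TSHR-expressing HEK293 cells were stimulated with 1.5 ng/mL TSH (final) in presence of Ro20-1724 for 30 min at RT. HTRF cAMP detection after 1 h; each compound tested at 15 concentrations, triplicate.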

The nature of assay [10]: qHTS assay to identify small molecule agonists of the estrogen receptor alpha (ER-alpha) signaling pathway in the presence of an antagonist - cell viability counter screen (AID 1259386).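 Also: series mostly up to about 92 µM; cells exposed to compounds for 22 h at 37 °C before the viability read; nearly all actives have a fitted effect of over 30% in size.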 The essentials:
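VM7Luc4E2, stripped-serum pre-culture 5 d; 24hr plating; +ICI-182,780 10.0nM final; cpds 15 conc, 22hr, 37C/5% CO2; CellTiter-Fluor added at 21hr, fluorescence 1hr later.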

Assay [11] concerns the target Progesterone receptor (Homo sapiens) (UniProt P06401). Description: qHTS assay to identify small molecule agonists of the progesterone receptor (PR) signaling pathway (AID 1346784; calls by dose curve; also: nearly all actives have a fitted effect of over 30% in size; also: potency is read from the fitted curve at half-maximal effect). A digest of the protocol:
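HEK 293T PR-UAS-bla reporter cells, 2% charcoal-stripped FBS; 6 hr settle at 37C/5% CO2, compound (DMSO) 16 hr, LiveBLAzer B/G FRET substrate 2 hr RT, fluorescence intensity read.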

Assay [12] shares this target. Description: qHTS assay to identify small molecule antagonists of the progesterone receptor (PR) signaling pathway (AID 1346795; active = well fitted inhibition curve with a large enough effect in the signal ratio in the repeat runs, not every such curve was filed as active; the % refers to the signal ratio; also: potency is read from the fitted curve at half-maximal effect). The essentials:
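Beta-lactamase reporter, HEK293T PR-UAS-bla line; 2% charcoal-stripped FBS; 6 hr pre-incubation, 37C/5% CO2. Compound + R5020 1 nM final, 16 hr. LiveBLAzer B/G FRET substrate, 2 hr RT; fluorescence intensity read.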

Assay [13] can be described thus: qHTS assay to identify small molecule antagonists of the progesterone receptor (PR) signaling pathway - cell viability counter screen (AID 1346798). Also: series mostly up to about 92 µM; nearly all actives have a fitted effect of over 50% in size. A digest of the protocol:
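Luminescence readout (CellTiter-Glo, 30 min, RT) of viability in PR-UAS-bla HEK293T cells exposed to compound and R5020 agonist for 16 hr at 37C, 5% CO2; run in the same wells as the beta-lactamase reporter read.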

A short description of assay [14]: qHTS assay to identify small molecule agonists of the progesterone receptor (PR) signaling pathway - cell viability counter screen (AID 1346799; calls by dose curve; also: nearly all actives have a fitted effect of over 45% in size). The essentials: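 HEK293T PR-UAS-bla, 3,000 cells/well, 2% charcoal-stripped FBS; 6 h settle, compound 16 h at 37C/5% CO2; LiveBLAzer 2 h RT, then CellTiter-Glo 30 min RT, luminescence read.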
A short description of assay [15]: qHTS assay to identify small molecule antagonists of the TGF-beta/Smad signaling pathway - cell viability counter screen (AID 1346824). Also: nearly all actives have a fitted effect of over 50% in size. A digest of the protocol: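 Cytotoxicity counter-screen run in the same wells as the beta-lactamase Smad reporter read: CellTiter-Glo luminescence after 30 min at room temperature. HEK 293T SBE-bla cells had 5 hr compound exposure at 37 C with TGF-beta1 (0.25 ng/mL stock).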

A short description of assay [16]: qHTS assay to identify small molecule agonists of the TGF-beta/Smad signaling pathway - cell viability counter screen (AID 1346829). Also: top concentration of the series differs between compounds; nearly all actives have a fitted effect of over 45% in size. The essentials: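 After overnight seating at 37 C and 5% CO2, reporter cells got compounds for 5 hr and FRET substrate for 2 hr; cell viability then came from CellTiter-Glo luminescence.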
Assay [17] can be described thus: qHTS assay to identify small molecule agonists of the TGF-beta/Smad signaling pathway (AID 1346859; active = well fitted activation curve with a large enough effect in the signal ratio in the repeat runs, not every such curve was filed as active; the % refers to the signal ratio; also: series mostly up to about 77 µM). A digest of the protocol:
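Read-out: fluorescence at 460 and 530 nm (405 nm excitation) after a 2 hr room-temperature incubation with beta-lactamase FRET substrate. SBE-bla HEK 293T cells had been treated with test compounds for 5 hr at 37 C.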

Assay [18] has as its target Thyrotropin-releasing hormone receptor (Homo sapiens) (UniProt P34981). Description: qHTS assay to identify small molecule antagonists of the thyrotropin-releasing hormone receptor (TRHR) signaling pathway (AID 1346877; active = well fitted inhibition curve with a large enough effect in the repeat runs, not every such curve was filed as active; also: series mostly up to about 51 µM). A digest of the protocol:
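Intracellular calcium fluorescence, read kinetically every second over 3 min, reports TRH-evoked signalling in HEK293 cells carrying TRHR. Test compounds were added 5 min ahead of a 1 nM TRH challenge.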

Assay [19] shares this target. Description: qHTS assay to identify small molecule agonists of the thyrotropin-releasing hormone receptor (TRHR) signaling pathway (AID 1346891; calls by dose curve;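 also: HEK293 cells expressing TRHR with calcium dye readout; series mostly up to about 58 µM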). A digest of the protocol: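 HEK293/TRHR cells, 1500 per well, 18 h 37 °C; Ca dye 2 h 37 °C; pin-tool compound addition (agonist mode); kinetic fluorescence 3 min, 1 s reads; 15 concentrations, triplicate.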
Assay [20] addresses Androgen receptor (Homo sapiens) (UniProt P10275). Description: qHTS assay to identify small molecule agonists of the androgen receptor (AR) signaling pathway in the presence of an antagonist (AID 1259381; calls by dose curve; also: nearly all actives have a fitted effect of over 15% in size; also: potency is read from the fitted curve at half-maximal effect). The essentials: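 MDA-kb2 cells, 3,000/well, rested 5hr at 37C/0% CO2 → nilutamide 3.0uM final or buffer → compounds, 15 conc. → 16hr at 37C → ONE-Glo, 30min RT → luminescence.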

Several values for one entry are separate records, joined by “and”; a condition that tells them apart may be missing. Equal values may be shown once. Records with an inconclusive call do not appear. Where a structure was tested more than once in an assay, its records may differ in their call. Activity calls are given as the source filed them. Unless noted, calls follow the shape of the dose curve; as a rule, active = well fitted curve in the direction sought with a large enough effect in the repeat runs; inconclusive = weak or mixed curves; inactive = no such curve, though single readings can be large; an effect the other way counts as inactive or inconclusive.

Androgen receptor (Homo sapiens), sequence (P10275 whole entry, looked up): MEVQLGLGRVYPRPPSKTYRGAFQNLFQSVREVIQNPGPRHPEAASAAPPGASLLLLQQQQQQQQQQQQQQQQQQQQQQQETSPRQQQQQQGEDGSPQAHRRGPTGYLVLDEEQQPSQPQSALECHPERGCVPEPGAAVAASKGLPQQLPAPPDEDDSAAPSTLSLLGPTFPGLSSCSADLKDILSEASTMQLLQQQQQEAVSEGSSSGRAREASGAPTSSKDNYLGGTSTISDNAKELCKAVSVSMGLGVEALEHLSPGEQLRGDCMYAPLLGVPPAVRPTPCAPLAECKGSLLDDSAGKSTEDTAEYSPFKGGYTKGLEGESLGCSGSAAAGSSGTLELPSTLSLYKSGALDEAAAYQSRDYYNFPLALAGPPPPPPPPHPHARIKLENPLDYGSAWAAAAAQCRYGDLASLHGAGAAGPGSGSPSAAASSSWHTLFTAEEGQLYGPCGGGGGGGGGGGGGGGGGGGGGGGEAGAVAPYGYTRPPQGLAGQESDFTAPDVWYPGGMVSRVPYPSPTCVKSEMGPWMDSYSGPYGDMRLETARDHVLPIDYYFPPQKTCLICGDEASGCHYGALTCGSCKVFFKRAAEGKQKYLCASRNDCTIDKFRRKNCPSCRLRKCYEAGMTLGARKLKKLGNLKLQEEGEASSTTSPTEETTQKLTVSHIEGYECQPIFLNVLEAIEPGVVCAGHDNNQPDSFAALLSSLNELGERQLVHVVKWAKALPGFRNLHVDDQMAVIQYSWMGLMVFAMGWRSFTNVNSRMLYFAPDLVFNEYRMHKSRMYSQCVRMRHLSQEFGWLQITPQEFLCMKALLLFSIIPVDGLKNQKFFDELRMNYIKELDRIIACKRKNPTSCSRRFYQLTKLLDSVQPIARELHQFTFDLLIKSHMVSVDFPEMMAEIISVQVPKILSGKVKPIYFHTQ
Progesterone receptor (Homo sapiens), sequence (P06401 whole entry, looked up): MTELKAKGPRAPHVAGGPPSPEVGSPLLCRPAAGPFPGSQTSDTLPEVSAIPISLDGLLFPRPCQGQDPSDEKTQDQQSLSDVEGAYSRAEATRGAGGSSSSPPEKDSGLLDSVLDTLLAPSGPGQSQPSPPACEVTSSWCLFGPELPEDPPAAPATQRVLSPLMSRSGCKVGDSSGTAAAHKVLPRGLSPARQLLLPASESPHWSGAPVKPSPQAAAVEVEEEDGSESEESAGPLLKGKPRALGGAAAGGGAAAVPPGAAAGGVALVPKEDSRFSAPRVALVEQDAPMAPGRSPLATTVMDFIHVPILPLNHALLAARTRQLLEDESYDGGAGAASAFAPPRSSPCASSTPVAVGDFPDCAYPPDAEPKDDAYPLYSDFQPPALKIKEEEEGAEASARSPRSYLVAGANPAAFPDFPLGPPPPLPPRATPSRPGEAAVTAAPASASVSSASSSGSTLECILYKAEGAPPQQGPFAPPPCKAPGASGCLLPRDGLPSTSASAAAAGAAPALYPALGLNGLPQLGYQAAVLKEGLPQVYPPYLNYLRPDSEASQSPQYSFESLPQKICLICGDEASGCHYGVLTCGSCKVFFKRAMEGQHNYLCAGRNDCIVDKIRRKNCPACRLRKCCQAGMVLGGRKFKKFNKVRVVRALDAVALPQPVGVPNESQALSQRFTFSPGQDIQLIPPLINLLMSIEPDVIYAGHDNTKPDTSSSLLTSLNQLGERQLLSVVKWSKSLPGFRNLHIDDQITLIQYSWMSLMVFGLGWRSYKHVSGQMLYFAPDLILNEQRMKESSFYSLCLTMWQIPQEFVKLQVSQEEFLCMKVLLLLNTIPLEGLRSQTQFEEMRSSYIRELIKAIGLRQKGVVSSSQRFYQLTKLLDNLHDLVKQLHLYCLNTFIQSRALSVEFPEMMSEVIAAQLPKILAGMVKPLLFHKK
Estrogen receptor (Homo sapiens), sequence (P03372 whole entry, looked up): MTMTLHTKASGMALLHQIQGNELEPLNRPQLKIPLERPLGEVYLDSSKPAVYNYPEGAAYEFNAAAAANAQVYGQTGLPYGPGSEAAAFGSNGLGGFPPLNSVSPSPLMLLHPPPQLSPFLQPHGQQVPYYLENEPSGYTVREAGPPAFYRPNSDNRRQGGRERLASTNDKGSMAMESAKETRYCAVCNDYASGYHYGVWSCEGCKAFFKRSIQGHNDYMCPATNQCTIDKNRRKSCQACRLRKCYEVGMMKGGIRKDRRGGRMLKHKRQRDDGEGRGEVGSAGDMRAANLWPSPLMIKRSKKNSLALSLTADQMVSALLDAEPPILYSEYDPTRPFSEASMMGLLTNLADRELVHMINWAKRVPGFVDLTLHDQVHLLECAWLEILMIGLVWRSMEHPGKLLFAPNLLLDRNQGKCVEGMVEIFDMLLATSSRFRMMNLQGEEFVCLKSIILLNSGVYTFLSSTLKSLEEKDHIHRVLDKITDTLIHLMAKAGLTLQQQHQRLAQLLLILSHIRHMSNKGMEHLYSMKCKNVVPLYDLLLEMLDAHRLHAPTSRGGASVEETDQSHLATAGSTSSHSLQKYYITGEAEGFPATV
Thyrotropin receptor (Homo sapiens), sequence (P16473 whole entry, looked up): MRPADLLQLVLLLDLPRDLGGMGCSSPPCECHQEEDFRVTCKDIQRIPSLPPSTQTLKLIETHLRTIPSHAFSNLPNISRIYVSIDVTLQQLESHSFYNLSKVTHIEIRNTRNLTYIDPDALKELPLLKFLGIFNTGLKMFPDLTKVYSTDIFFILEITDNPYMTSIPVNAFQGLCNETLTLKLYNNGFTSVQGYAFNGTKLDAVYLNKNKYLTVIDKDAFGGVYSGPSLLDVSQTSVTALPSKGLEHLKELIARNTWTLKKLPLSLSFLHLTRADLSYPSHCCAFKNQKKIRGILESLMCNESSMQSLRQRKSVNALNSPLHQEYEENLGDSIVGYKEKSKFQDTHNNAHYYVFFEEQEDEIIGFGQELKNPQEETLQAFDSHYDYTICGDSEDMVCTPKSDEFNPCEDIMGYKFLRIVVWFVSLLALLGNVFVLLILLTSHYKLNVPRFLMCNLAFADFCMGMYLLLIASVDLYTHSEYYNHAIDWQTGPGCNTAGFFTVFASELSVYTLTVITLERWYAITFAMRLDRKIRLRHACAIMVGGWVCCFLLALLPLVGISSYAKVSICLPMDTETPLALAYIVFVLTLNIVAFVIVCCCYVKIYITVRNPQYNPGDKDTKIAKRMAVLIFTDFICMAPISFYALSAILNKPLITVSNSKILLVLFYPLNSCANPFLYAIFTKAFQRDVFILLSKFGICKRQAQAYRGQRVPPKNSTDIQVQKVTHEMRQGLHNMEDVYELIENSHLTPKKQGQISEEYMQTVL
Estrogen receptor beta (Homo sapiens), sequence (Q92731 whole entry, looked up): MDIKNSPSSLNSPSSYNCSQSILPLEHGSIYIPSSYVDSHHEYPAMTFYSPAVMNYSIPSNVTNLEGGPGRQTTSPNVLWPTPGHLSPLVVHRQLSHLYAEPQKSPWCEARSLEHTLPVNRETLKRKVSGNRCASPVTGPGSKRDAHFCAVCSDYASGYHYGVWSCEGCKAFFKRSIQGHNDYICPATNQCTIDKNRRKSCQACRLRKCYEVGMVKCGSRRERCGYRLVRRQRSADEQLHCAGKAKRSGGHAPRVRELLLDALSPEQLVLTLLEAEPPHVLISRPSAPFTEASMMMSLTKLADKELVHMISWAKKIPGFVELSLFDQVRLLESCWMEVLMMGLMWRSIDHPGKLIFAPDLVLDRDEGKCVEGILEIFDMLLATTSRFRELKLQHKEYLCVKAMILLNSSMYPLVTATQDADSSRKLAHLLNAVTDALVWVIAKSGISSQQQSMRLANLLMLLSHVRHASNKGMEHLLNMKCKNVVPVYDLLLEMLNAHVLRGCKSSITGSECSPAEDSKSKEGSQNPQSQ
Thyrotropin-releasing hormone receptor (Homo sapiens), sequence (P34981 whole entry, looked up): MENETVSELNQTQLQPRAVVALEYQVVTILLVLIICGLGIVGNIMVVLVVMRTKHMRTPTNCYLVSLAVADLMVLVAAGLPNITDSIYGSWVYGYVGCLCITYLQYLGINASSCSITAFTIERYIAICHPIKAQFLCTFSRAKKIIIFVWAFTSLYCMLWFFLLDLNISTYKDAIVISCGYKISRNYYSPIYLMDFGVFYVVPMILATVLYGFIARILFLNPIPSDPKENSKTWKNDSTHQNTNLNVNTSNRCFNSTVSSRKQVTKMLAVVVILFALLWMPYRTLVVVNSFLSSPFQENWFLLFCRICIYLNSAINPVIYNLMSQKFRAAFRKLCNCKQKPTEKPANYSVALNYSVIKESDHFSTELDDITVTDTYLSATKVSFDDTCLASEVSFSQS

For the molecule `COC(=O)CC(=O)OC`, the Potency result in [1], in [2], in [3], in [4], in assay [5] and in assay [6] was “inactive” in each case. Moreover, the Potency entry in [7], in assay [8], in assay [9], in [10], in [11] and in assay [12] was “inactive” each time. The Potency entry in [13], in [14], in assay [15], in assay [16], in assay [18] and in [19] was “inactive” in each case. Also, the molecule was classed as inactive in [17].

Turning to `C=C1C[C@H]2[C@@H]3C=C(C)C4=CC(=O)CC[C@]4(C)[C@H]3CC[C@]2(C)[C@@]1(OC(C)=O)C(C)=O`, the Potency in [1] is 19.7 µM (active) and inactive; in assay [20] it was 39.4 nM (active) and 59.6 nM (active). Moreover, the Potency entry in assay [2], in assay [3], in assay [4], in assay [5], in assay [6] and in assay [7] was “inactive” each time. Besides, the Potency entry in assay [12], in assay [15], in assay [16], in assay [18] and in [19] was “inactive” in each case. Moreover, the call in assay [17] was inactive.

For `c1ccc2c(c1)[nH]c1ccccc12`, the Potency result in assay [1], in [2], in assay [3], in assay [4], in [5] and in assay [20] was “inactive” in each case. Besides, the Potency entry in assay [6], in [7], in assay [10], in assay [11], in [13] and in [14] was “inactive” in each case. Besides, the Potency entry in assay [15], in assay [16], in [18] and in assay [19] was “inactive” each time. Further, the Potency in assay [12] was 26.8 µM (active). The call in [17] was inactive.

In the case of `CC(C)=CCO`, the Potency entry in assay [1], in assay [2], in [3], in assay [4], in assay [5] and in assay [6] was “inactive” each time. The Potency result in assay [7], in assay [8], in assay [9], in assay [10], in [11] and in [12] was “inactive” throughout. Besides, the Potency entry in assay [13], in assay [14], in assay [15], in [16], in assay [18] and in assay [19] was “inactive” each time. The molecule was called inactive in [17].

In the case of `CC(=O)O[C@]1(C(C)=O)CC[C@H]2[C@@H]3C=C(Cl)C4=CC(=O)CC[C@]4(C)[C@H]3CC[C@@]21C`, the Potency result in assay [1], in assay [2], in assay [3], in [4], in assay [5] and in assay [6] was “inactive” throughout. Further, the Potency entry in assay [7], in assay [8], in [10], in assay [12], in assay [13] and in [15] was “inactive” each time. Also, the Potency result in [16], in assay [18] and in [19] was “inactive” in each case. For the same molecule, the Potency in assay [9] was 29.8 µM (active).

On to `O=C1CCc2ccccc2O1`, for which the Potency entry in assay [1], in assay [2], in assay [3], in assay [4], in [5] and in assay [6] was “inactive” each time. Further, the Potency entry in [7], in assay [8], in [9], in [11], in assay [12] and in [13] was “inactive” in each case. For the same molecule, the Potency entry in assay [14], in assay [15], in assay [16], in [18] and in assay [19] was “inactive” each time. Further, the call in [17] was inactive.

On to `CC(=O)[C@@]1(O)CC[C@H]2[C@@H]3C[C@H](C)C4=CC(=O)C=C[C@]4(C)[C@@]3(F)[C@@H](O)C[C@@]21C`, for which the Potency in assay [1] was 6.11 µM (active) and inactive; in [11] it was 61.1 nM (active) and 168 nM (active). Moreover, the Potency entry in assay [2], in [3], in assay [4], in [5], in assay [6] and in [7] was “inactive” throughout. Moreover, the Potency result in [12], in assay [13], in assay [14], in assay [15], in [16] and in assay [18] was “inactive” each time. Also, the Potency result in assay [19] was “inactive”. For the same molecule, in [17], the call was inactive.
